Where a name gives a salt, the structure may show the parent alone. ± gives the standard error. The whole screen tested about 1,300 compounds, of which about 130 (10%) showed an effect of 50% or more. The full list was thinned out, with strong results kept by preference.
System: Trichoderma virens ATCC 9645
Assay: growth yield (OD600) with compound + IPBC relative to untreated control; higher = less growth inhibition
Conditions: compound concentration: 100 uM, IPBC concentration: 200 ng/ml
Procedure, shortened: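 Growth appears as means of duplicate screens, relative to the control containing neither agent. To obtain it, OD600 was read on a BioTek EL800 at 40 h and 72 h. The cultures were 100 μl aliquots in 96-well plates at 30 °C, holding Trichoderma virens ATCC 9645 spores at 15,000 spores ml^−1 in potato dextrose broth, library compounds at 100 μM final, and, in some wells, a biocide at 200 ng ml^−1.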

Question: Which growth yield (40 h) does the source give for O=C1CN(/N=C/c2ccc(-c3ccc([N+](=O)[O-])cc3)o2)C(=O)N1 [Dantrolene sodium salt] + CCCCNC(=O)OCC#CI [3-iodo-2-propynyl butylcarbamate (IPBC)] here?
Answer: 103 ± 3.8%

Question: And the growth yield (72 h)?
Answer: 104 ± 3.1%

Question: Which results are given for NC[C@@H]1O[C@@H](O[C@H]2[C@H](O)[C@@H](O[C@H]3O[C@H](CO)[C@@H](O)[C@H](N)[C@H]3O)[C@H](N)C[C@@H]2N)[C@@H](O)[C@H](O)[C@H]1O [Kanamycin A sulfate] + CCCCNC(=O)OCC#CI [3-iodo-2-propynyl butylcarbamate (IPBC)]?
Answer: growth yield (40 h): 87.2 ± 9.4%; growth yield (72 h): 93.4 ± 4.7%

Question: With c1ccc(CN(CC2=NCCN2)c2ccccc2)cc1 [Antazoline hydrochloride] + CCCCNC(=O)OCC#CI [3-iodo-2-propynyl butylcarbamate (IPBC)] as the molecule, how does the growth yield (40 h) read?
Answer: 82.76 ± 0.79%

Question: What about the growth yield (72 h) of the same molecule?
Answer: 94.28 ± 0.94%

Question: For CCCCc1oc2ccc(NS(C)(=O)=O)cc2c1C(=O)c1ccc(OCCCN(CCCC)CCCC)cc1 [Dronedarone hydrochloride] + CCCCNC(=O)OCC#CI [3-iodo-2-propynyl butylcarbamate (IPBC)], which growth yield (40 h) is on record?
Answer: 6.51 ± 0.16%

Question: What about the growth yield (72 h) of the same molecule?
Answer: 3.25 ± 0.32%

Question: With O=C(O)c1cccnc1 [Niacin] + CCCCNC(=O)OCC#CI [3-iodo-2-propynyl butylcarbamate (IPBC)] as the molecule, how does the growth yield (40 h) read?
Answer: 105 ± 1.9%

Question: And the growth yield (72 h)?
Answer: 102.8 ± 0.84%

Question: CCN(CC)C(=O)/C(C#N)=C/c1cc(O)c(O)c([N+](=O)[O-])c1 [Entacapone] + CCCCNC(=O)OCC#CI [3-iodo-2-propynyl butylcarbamate (IPBC)] was tested. Which growth yield (40 h) did it give?
Answer: 88 ± 0.64%

Question: And the growth yield (72 h)?
Answer: 80.4 ± 1.4%

Question: What does the source list for C/C(=C(\CCOP(=O)(O)O)SC(=O)c1ccccc1)N(C=O)Cc1cnc(C)nc1N [Benfotiamine] + CCCCNC(=O)OCC#CI [3-iodo-2-propynyl butylcarbamate (IPBC)]?
Answer: growth yield (40 h): 89.6 ± 4.1%; growth yield (72 h): 90.3 ± 3.7%

Question: With Clc1cc(Cl)c(OCC#CI)cc1Cl [Haloprogin] + CCCCNC(=O)OCC#CI [3-iodo-2-propynyl butylcarbamate (IPBC)] as the molecule, how does the growth yield (40 h) read?
Answer: 5.24 ± 0.48%

Question: And the growth yield (72 h)?
Answer: 2.83 ± 1.6%

Question: Which results are given for C[N+]12CCC(CC1)C(OC(=O)C(O)(c1ccccc1)c1ccccc1)C2 (stereo not drawn) [Clidinium bromide] + CCCCNC(=O)OCC#CI [3-iodo-2-propynyl butylcarbamate (IPBC)]?
Answer: growth yield (40 h): 95.8 ± 11%; growth yield (72 h): 95.8 ± 6.6%

Question: For O=C(O)CNC(=O)C(CS)Cc1ccccc1 (stereo not drawn) [Thiorphan] + CCCCNC(=O)OCC#CI [3-iodo-2-propynyl butylcarbamate (IPBC)], which growth yield (40 h) is on record?
Answer: 88.16 ± 0.48%

Question: And the growth yield (72 h)?
Answer: 90%

Question: What does the source list for Cc1ccc(C(=O)c2cc(O)c(O)c([N+](=O)[O-])c2)cc1 [Tolcapone] + CCCCNC(=O)OCC#CI [3-iodo-2-propynyl butylcarbamate (IPBC)]?
Answer: growth yield (40 h): 47.5 ± 3.3%; growth yield (72 h): 56 ± 2.7%

Question: For C#C[C@]1(O)CC[C@H]2[C@@H]3CCC4=CC(=O)CC[C@]4(C)[C@H]3CC[C@@]21C [Ethisterone] + CCCCNC(=O)OCC#CI [3-iodo-2-propynyl butylcarbamate (IPBC)], which growth yield (40 h) is on record?
Answer: 105 ± 2.7%

Question: What about the growth yield (72 h) of the same molecule?
Answer: 105 ± 3.2%

Question: What does the source list for CCCCOc1cc(C(=O)NCCN(CC)CC)c2ccccc2n1 [Dibucaine] + CCCCNC(=O)OCC#CI [3-iodo-2-propynyl butylcarbamate (IPBC)]?
Answer: growth yield (40 h): 85 ± 1.4%; growth yield (72 h): 94.18 ± 0.21%

Question: Which results are given for CCCCC1=NC2(CCCC2)C(=O)N1Cc1ccc(-c2ccccc2-c2nnn[nH]2)cc1 [Irbesartan] + CCCCNC(=O)OCC#CI [3-iodo-2-propynyl butylcarbamate (IPBC)]?
Answer: growth yield (40 h): 96.6 ± 6.7%; growth yield (72 h): 95.8 ± 3.5%

Question: Which growth yield (40 h) does the source give for NS(=O)(=O)c1cc2c(cc1Cl)N=C(CSCc1ccccc1)NS2(=O)=O [Benzthiazide] + CCCCNC(=O)OCC#CI [3-iodo-2-propynyl butylcarbamate (IPBC)] here?
Answer: 89.9 ± 0.32%

Question: What about the growth yield (72 h) of the same molecule?
Answer: 94.8 ± 1.3%

Question: How did the growth yield (40 h) turn out when NCC(CC(=O)O)c1ccc(Cl)cc1 (racemic) [Baclofen (R,S)] + CCCCNC(=O)OCC#CI [3-iodo-2-propynyl butylcarbamate (IPBC)] was run?
Answer: 96.1 ± 4%

Question: What about the growth yield (72 h) of the same molecule?
Answer: 96.8 ± 3.2%

Question: How did the growth yield (40 h) turn out when NC(=O)c1cccnc1 [Nicotinamide] + CCCCNC(=O)OCC#CI [3-iodo-2-propynyl butylcarbamate (IPBC)] was run?
Answer: 106 ± 4.8%

Question: And the growth yield (72 h)?
Answer: 101.4 ± 0.94%

Question: O=C(Oc1cccc2cccnc12)c1ccccc1 [Benzoxiquine] + CCCCNC(=O)OCC#CI [3-iodo-2-propynyl butylcarbamate (IPBC)] was tested. Which growth yield (40 h) did it give?
Answer: 36.4 ± 0.48%

Question: And the growth yield (72 h)?
Answer: 65.5 ± 0.73%

Question: How did the growth yield (40 h) turn out when CCCCOc1cc(C(=O)OCCN(CC)CC)ccc1N [Benoxinate hydrochloride] + CCCCNC(=O)OCC#CI [3-iodo-2-propynyl butylcarbamate (IPBC)] was run?
Answer: 84.82 ± 0.64%

Question: And the growth yield (72 h)?
Answer: 91.24 ± 0.63%

Question: Which results are given for CCCCc1oc2ccccc2c1C(=O)c1cc(I)c(OCCN(CC)CC)c(I)c1 [Amiodarone hydrochloride] + CCCCNC(=O)OCC#CI [3-iodo-2-propynyl butylcarbamate (IPBC)]?
Answer: growth yield (40 h): 2.06 ± 0.16%; growth yield (72 h): 2.41 ± 0.1%

Question: For Cc1c(N)c(=O)n(-c2ccccc2)n1C [Ampyrone] + CCCCNC(=O)OCC#CI [3-iodo-2-propynyl butylcarbamate (IPBC)], which growth yield (40 h) is on record?
Answer: 104 ± 3.8%

Question: What about the growth yield (72 h) of the same molecule?
Answer: 105 ± 1.8%

Question: For Fc1ccc([C@@H]2CCNC[C@H]2COc2ccc3c(c2)OCO3)cc1 [Paroxetine Hydrochloride] + CCCCNC(=O)OCC#CI [3-iodo-2-propynyl butylcarbamate (IPBC)], which growth yield (40 h) is on record?
Answer: 68 ± 4.8%

Question: And the growth yield (72 h)?
Answer: 92.5 ± 2.5%

Question: How did the growth yield (40 h) turn out when CC(C)(C(=O)O)c1ccc(C(O)CCCN2CCC(C(O)(c3ccccc3)c3ccccc3)CC2)cc1 (stereo not drawn) [Fexofenadine hydrochloride] + CCCCNC(=O)OCC#CI [3-iodo-2-propynyl butylcarbamate (IPBC)] was run?
Answer: 89.3 ± 5.4%

Question: What about the growth yield (72 h) of the same molecule?
Answer: 95.5 ± 7.2%

Question: What does the source list for OC(c1ccccc1)(c1ccccc1)C1CCNCC1 [Azacyclonol] + CCCCNC(=O)OCC#CI [3-iodo-2-propynyl butylcarbamate (IPBC)]?
Answer: growth yield (40 h): 80.06 ± 0.32%; growth yield (72 h): 91.2 ± 1.5%

Question: How did the growth yield (40 h) turn out when CCCCCCCN(CC)CCCC(O)c1ccc(NS(C)(=O)=O)cc1 (stereo not drawn) [Ibutilide fumarate] + CCCCNC(=O)OCC#CI [3-iodo-2-propynyl butylcarbamate (IPBC)] was run?
Answer: 85 ± 1.4%

Question: What about the growth yield (72 h) of the same molecule?
Answer: 88.1 ± 0.63%

Question: Which growth yield (40 h) does the source give for CC[C@H]1OC(=O)[C@H](C)[C@@H](O[C@H]2C[C@@](C)(OC)[C@@H](O)[C@H](C)O2)[C@H](C)[C@@H](O[C@@H]2O[C@H](C)C[C@H](N(C)C)[C@H]2O)[C@](C)(O)C[C@@H](C)/C(=N\OCOCCOC)[C@H](C)[C@@H](O)[C@]1(C)O [Roxithromycin] + CCCCNC(=O)OCC#CI [3-iodo-2-propynyl butylcarbamate (IPBC)] here?
Answer: 97.2 ± 9.5%

Question: What about the growth yield (72 h) of the same molecule?
Answer: 96.4 ± 4.3%

Question: What does the source list for C=CC1=C(C(=O)O)N2C(=O)[C@@H](NC(=O)/C(=N\OCC(=O)O)c3csc(N)n3)[C@H]2SC1 [Cefixime] + CCCCNC(=O)OCC#CI [3-iodo-2-propynyl butylcarbamate (IPBC)]?
Answer: growth yield (40 h): 104.8 ± 0.64%; growth yield (72 h): 103%

Question: What does the source list for CCCCC(CC)CNC(=N)NC(=N)NCCCCCCNC(=N)NC(=N)NCC(CC)CCCC (stereo not drawn) [Alexidine dihydrochloride] + CCCCNC(=O)OCC#CI [3-iodo-2-propynyl butylcarbamate (IPBC)]?
Answer: growth yield (40 h): 2.5415 ± 3.6e-15%; growth yield (72 h): 2.94 ± 0.21%

Question: With CN(CCOc1ccc(NS(C)(=O)=O)cc1)CCc1ccc(NS(C)(=O)=O)cc1 [Dofetilide] + CCCCNC(=O)OCC#CI [3-iodo-2-propynyl butylcarbamate (IPBC)] as the molecule, how does the growth yield (40 h) read?
Answer: 88.79 ± 0.79%

Question: What about the growth yield (72 h) of the same molecule?
Answer: 90.3 ± 2%

Question: With OC(CNCC(O)C1CCc2cc(F)ccc2O1)C1CCc2cc(F)ccc2O1 (stereo not drawn) [Nebivolol hydrochloride] + CCCCNC(=O)OCC#CI [3-iodo-2-propynyl butylcarbamate (IPBC)] as the molecule, how does the growth yield (40 h) read?
Answer: 11.3 ± 4.3%

Question: And the growth yield (72 h)?
Answer: 63.7 ± 18%

Question: What does the source list for C=CCN1CCCC1CNC(=O)c1cc2nn[nH]c2cc1OC (stereo not drawn) [Alizapride hydrochloride] + CCCCNC(=O)OCC#CI [3-iodo-2-propynyl butylcarbamate (IPBC)]?
Answer: growth yield (40 h): 111.5 ± 0.32%; growth yield (72 h): 107%

Question: Which results are given for CC(C)(C)c1ccc(C(O)CCCN2CCC(C(O)(c3ccccc3)c3ccccc3)CC2)cc1 (stereo not drawn) [Terfenadine] + CCCCNC(=O)OCC#CI [3-iodo-2-propynyl butylcarbamate (IPBC)]?
Answer: growth yield (40 h): 47.2 ± 9.1%; growth yield (72 h): 90.09 ± 0.73%

Question: What does the source list for COc1cc(C)nc(-n2nc(C)cc2OC)n1 [Epirizole] + CCCCNC(=O)OCC#CI [3-iodo-2-propynyl butylcarbamate (IPBC)]?
Answer: growth yield (40 h): 92.3 ± 7.5%; growth yield (72 h): 101 ± 6.2%

Question: What does the source list for CC1=Nc2ccc(Cl)cc2S(=O)(=O)N1 [Diazoxide] + CCCCNC(=O)OCC#CI [3-iodo-2-propynyl butylcarbamate (IPBC)]?
Answer: growth yield (40 h): 97.4 ± 4%; growth yield (72 h): 100.8 ± 0.94%

Question: With Cn1c(=O)c2c(ncn2CC(=O)O)n(C)c1=O [Acefylline] + CCCCNC(=O)OCC#CI [3-iodo-2-propynyl butylcarbamate (IPBC)] as the molecule, how does the growth yield (40 h) read?
Answer: 90.1 ± 2.1%

Question: And the growth yield (72 h)?
Answer: 91.1 ± 2%

Question: For O=C(NCCN1CCOCC1)c1ccc(Cl)cc1 [Moclobemide] + CCCCNC(=O)OCC#CI [3-iodo-2-propynyl butylcarbamate (IPBC)], which growth yield (40 h) is on record?
Answer: 81.6 ± 4.8%

Question: What about the growth yield (72 h) of the same molecule?
Answer: 89.7 ± 2%

Question: Which growth yield (40 h) does the source give for CC(=O)Oc1ccccc1C(=O)Oc1ccccc1C(=O)O [Acetylsalicylsalicylic acid] + CCCCNC(=O)OCC#CI [3-iodo-2-propynyl butylcarbamate (IPBC)] here?
Answer: 85 ± 1.8%

Question: What about the growth yield (72 h) of the same molecule?
Answer: 89.7 ± 2.2%

Question: For C[C@@H](CN1CC(=O)NC(=O)C1)N1CC(=O)NC(=O)C1 [Dexrazoxane hydrochloride] + CCCCNC(=O)OCC#CI [3-iodo-2-propynyl butylcarbamate (IPBC)], which growth yield (40 h) is on record?
Answer: 109.4 ± 0.48%

Question: What about the growth yield (72 h) of the same molecule?
Answer: 106 ± 4.2%

Question: O=C(OCC(O)CO)c1ccccc1Nc1ccnc2cc(Cl)ccc12 (stereo not drawn) [Glafenine hydrochloride] + CCCCNC(=O)OCC#CI [3-iodo-2-propynyl butylcarbamate (IPBC)] was tested. Which growth yield (40 h) did it give?
Answer: 84.3 ± 2.4%

Question: What about the growth yield (72 h) of the same molecule?
Answer: 97.3 ± 1.3%
